{"source": "the supplement of paper PMC3334620", "note": "Whole data set: some 33,000 sequences, median “E-score (-0.5 to 0.5)” near -0.01, cut for the highest 2% near 0.26. The entries come from a sample that favours the highest values as a whole.", "data": [{"target": "Ste12 (UniProt P13574)", "sequence (P13574 whole entry, the tested form may be a part)": "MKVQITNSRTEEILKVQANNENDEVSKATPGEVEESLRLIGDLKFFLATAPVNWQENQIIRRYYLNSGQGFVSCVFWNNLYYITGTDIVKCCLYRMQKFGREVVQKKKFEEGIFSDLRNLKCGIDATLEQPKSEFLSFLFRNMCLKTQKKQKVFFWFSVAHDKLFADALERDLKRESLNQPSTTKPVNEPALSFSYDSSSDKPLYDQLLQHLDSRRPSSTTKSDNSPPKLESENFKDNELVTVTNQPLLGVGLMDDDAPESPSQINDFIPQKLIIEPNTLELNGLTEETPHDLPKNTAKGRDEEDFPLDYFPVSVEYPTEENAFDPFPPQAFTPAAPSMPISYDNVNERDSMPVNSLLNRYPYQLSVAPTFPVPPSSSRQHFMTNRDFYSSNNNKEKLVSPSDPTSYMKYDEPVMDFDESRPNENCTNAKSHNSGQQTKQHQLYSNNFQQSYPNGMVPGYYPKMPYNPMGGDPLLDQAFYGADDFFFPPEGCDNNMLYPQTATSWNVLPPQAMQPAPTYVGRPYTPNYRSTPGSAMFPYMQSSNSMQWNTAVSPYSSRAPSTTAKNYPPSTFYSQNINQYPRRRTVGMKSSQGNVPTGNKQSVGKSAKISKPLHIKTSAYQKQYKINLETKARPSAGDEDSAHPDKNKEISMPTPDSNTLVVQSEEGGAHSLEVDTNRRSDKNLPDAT", "experiment": "PBM E-score (8-mer binding enrichment) (E-score (-0.5 to 0.5)); higher = stronger / more preferred TF binding", "details": "protein concentration: 200 nM; construct: GST-DNA-binding domain", "method": "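Universal 'all 10-mer' protein binding microarrays (Agilent AMADID 015681) probed with GST-tagged S. cerevisiae TFs (full-length or DBD) made by in vitro transcription/translation (PURExpress), about 100-200 nM. Bound TF was detected with fluorescent anti-GST. Each ungapped 8-mer (which stands for itself and its reverse complement) is scored by the PBM enrichment score (E-score), a modified Wilcoxon-Mann-Whitney statistic from -0.5 to +0.5, computed with the Universal PBM Analysis Suite. Scale: above 0.35 generally sequence-specific binding.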", "values": [{"sequence": "CGCGCGTC", "PBM E-score": 0.0795}, {"sequence": "ACTAAACC", "PBM E-score": 0.0959}, {"sequence": "ACGCTTGG", "PBM E-score": -0.293}, {"sequence": "TCGTGAAA", "PBM E-score": 0.177}, {"sequence": "CGGCGAAC", "PBM E-score": 0.0131}, {"sequence": "ATGCCTCG", "PBM E-score": 0.00724}, {"sequence": "GGGATAAA", "PBM E-score": 0.271}, {"sequence": "AGAAACCA", "PBM E-score": 0.194}, {"sequence": "TACCAAAA", "PBM E-score": 0.204}, {"sequence": "ACGGCAAG", "PBM E-score": 0.0378}, {"sequence": "CTTTATAA", "PBM E-score": 0.153}, {"sequence": "CGTAAAAA", "PBM E-score": 0.126}, {"sequence": "CCTGAAAC", "PBM E-score": 0.487}, {"sequence": "AAACATAC", "PBM E-score": 0.241}, {"sequence": "CGTTTTGA", "PBM E-score": 0.275}, {"sequence": "TTAAATAA", "PBM E-score": 0.249}, {"sequence": "AATAAGAT", "PBM E-score": 0.00235}, {"sequence": "ACAGAATG", "PBM E-score": 0.0528}, {"sequence": "TAAGTGCA", "PBM E-score": -0.104}, {"sequence": "GTGTAGGA", "PBM E-score": 0.0365}, {"sequence": "AGGGGCGA", "PBM E-score": 0.165}, {"sequence": "AGTTTCTA", "PBM E-score": 0.16}, {"sequence": "GACTATCA", "PBM E-score": -0.0567}, {"sequence": "ACCCCACG", "PBM E-score": -0.159}, {"sequence": "GGTGAAAC", "PBM E-score": 0.463}, {"sequence": "GATGGTTA", "PBM E-score": -0.0584}, {"sequence": "AAGCTGGA", "PBM E-score": -0.0676}, {"sequence": "AGTGAACG", "PBM E-score": -0.109}, {"sequence": "GCGTTTCC", "PBM E-score": 0.0828}, {"sequence": "AAAATGAA", "PBM E-score": 0.27}, {"sequence": "CTGGGGGC", "PBM E-score": -0.233}, {"sequence": "GAGTTTCA", "PBM E-score": 0.407}, {"sequence": "CGAGACAA", "PBM E-score": 0.0198}, {"sequence": "CACTTTGA", "PBM E-score": -0.032}, {"sequence": "AGAGACAA", "PBM E-score": -0.154}, {"sequence": "GCGAAACA", "PBM E-score": 0.134}, {"sequence": "CACTGCAC", "PBM E-score": -0.14}, {"sequence": "CTTTGTTC", "PBM E-score": 0.227}, {"sequence": "AGTTTCAC", "PBM E-score": 0.338}, {"sequence": "AGCAGTGA", "PBM E-score": -0.0211}, {"sequence": "CAGTAAGG", "PBM E-score": -0.0592}, {"sequence": "AAAGGTTC", "PBM E-score": -0.154}, {"sequence": "CAAGTCTG", "PBM E-score": -0.0972}, {"sequence": "AGTGTTTG", "PBM E-score": 0.245}, {"sequence": "CCGCAAGC", "PBM E-score": -0.226}, {"sequence": "GTTTTTGA", "PBM E-score": 0.236}, {"sequence": "ATTATCCG", "PBM E-score": 0.294}, {"sequence": "GTTAATAA", "PBM E-score": 0.0895}, {"sequence": "CCCACCCC", "PBM E-score": 0.391}, {"sequence": "AGACCACA", "PBM E-score": -0.0546}, {"sequence": "CCGAATAG", "PBM E-score": -0.0705}, {"sequence": "CACCCTCC", "PBM E-score": 0.213}, {"sequence": "AAAAAATA", "PBM E-score": 0.267}, {"sequence": "CAAACGCG", "PBM E-score": 0.292}, {"sequence": "ATTTTTGG", "PBM E-score": 0.183}, {"sequence": "ATTAAAAA", "PBM E-score": 0.295}, {"sequence": "CCAAACGG", "PBM E-score": -0.0425}, {"sequence": "AACTATCA", "PBM E-score": 0.262}, {"sequence": "AACTTATT", "PBM E-score": 0.333}, {"sequence": "AAACACGC", "PBM E-score": 0.288}, {"sequence": "ACCTTAGT", "PBM E-score": -0.137}, {"sequence": "AAAAAACA", "PBM E-score": 0.331}, {"sequence": "ACTAGTTA", "PBM E-score": 0.027}, {"sequence": "TCACCAAA", "PBM E-score": 0.177}, {"sequence": "ACCGTGAT", "PBM E-score": 0.0763}, {"sequence": "CCTTTTCG", "PBM E-score": 0.19}, {"sequence": "AACAAAGC", "PBM E-score": 0.294}, {"sequence": "CGCGCGCG", "PBM E-score": 0.262}, {"sequence": "AAACACTC", "PBM E-score": 0.288}, {"sequence": "CCGATTTA", "PBM E-score": 0.199}, {"sequence": "GTTGGTCA", "PBM E-score": 0.121}, {"sequence": "GGTGCGAA", "PBM E-score": 0.2}, {"sequence": "ACTGTTTG", "PBM E-score": 0.188}, {"sequence": "CAGTAGGG", "PBM E-score": -0.176}, {"sequence": "CGTCCTAC", "PBM E-score": -0.0953}, {"sequence": "ATCAATTG", "PBM E-score": 0.154}, {"sequence": "AGATACAT", "PBM E-score": 0.00257}, {"sequence": "AAGTGCAA", "PBM E-score": -0.0141}, {"sequence": "GATCTGAA", "PBM E-score": 0.0323}, {"sequence": "ACGATGAC", "PBM E-score": -0.173}, {"sequence": "GTCGCGAA", "PBM E-score": -0.0274}, {"sequence": "ACAGACTG", "PBM E-score": 0.0359}, {"sequence": "GCTATGAC", "PBM E-score": 0.0507}, {"sequence": "CAAATACC", "PBM E-score": 0.185}, {"sequence": "CTCACAGA", "PBM E-score": 0.00059}, {"sequence": "ACCTTCTC", "PBM E-score": 0.0171}, {"sequence": "CGCCCCAA", "PBM E-score": 0.296}, {"sequence": "CTGACTAA", "PBM E-score": -0.00263}, {"sequence": "TCACAAAA", "PBM E-score": 0.271}, {"sequence": "AGACATAA", "PBM E-score": 0.101}, {"sequence": "CCAAACGA", "PBM E-score": 0.0156}, {"sequence": "AAGAGTTG", "PBM E-score": -0.149}, {"sequence": "CTTCTAAC", "PBM E-score": -0.0172}, {"sequence": "AAATATTC", "PBM E-score": 0.14}, {"sequence": "ACAAGGAC", "PBM E-score": -0.129}, {"sequence": "TCACTTAA", "PBM E-score": 0.191}, {"sequence": "TCAGACGA", "PBM E-score": -0.0271}, {"sequence": "CGCCAATA", "PBM E-score": 0.036}, {"sequence": "GCGATGAA", "PBM E-score": 0.116}, {"sequence": "CACGTGGG", "PBM E-score": -0.129}, {"sequence": "CCGTTAAG", "PBM E-score": -0.177}, {"sequence": "TAGGCCTA", "PBM E-score": -0.15}, {"sequence": "GGACCCGA", "PBM E-score": -0.0164}, {"sequence": "CCCTCCCC", "PBM E-score": 0.333}, {"sequence": "AAACGGCG", "PBM E-score": 0.149}, {"sequence": "TGGTGCAA", "PBM E-score": -0.18}, {"sequence": "TCAAACCA", "PBM E-score": 0.278}, {"sequence": "CAGCAGCC", "PBM E-score": -0.0193}, {"sequence": "ACGTTGGC", "PBM E-score": -0.0145}, {"sequence": "CCAAGAAA", "PBM E-score": 0.0914}, {"sequence": "ACTAAAGC", "PBM E-score": 0.0971}, {"sequence": "ATGTAAAT", "PBM E-score": 0.113}, {"sequence": "CATAAATA", "PBM E-score": 0.268}, {"sequence": "CGTTTTCA", "PBM E-score": 0.132}, {"sequence": "AGATCCCG", "PBM E-score": 0.0252}, {"sequence": "AAATCTGA", "PBM E-score": 0.266}, {"sequence": "ATGTTTTA", "PBM E-score": 0.374}, {"sequence": "CGCTCCTC", "PBM E-score": -0.106}, {"sequence": "AACTCTCC", "PBM E-score": -0.129}, {"sequence": "ATTTTACG", "PBM E-score": 0.243}, {"sequence": "GCAATAAC", "PBM E-score": 0.0195}, {"sequence": "AGCTGGGA", "PBM E-score": -0.0199}, {"sequence": "CTTTAAAA", "PBM E-score": 0.266}, {"sequence": "TCCTGGCA", "PBM E-score": -0.0322}, {"sequence": "ATACTCGG", "PBM E-score": -0.0182}, {"sequence": "AAAAACGA", "PBM E-score": 0.272}, {"sequence": "AACTCGCC", "PBM E-score": -0.0534}, {"sequence": "ATTTTTTA", "PBM E-score": 0.331}, {"sequence": "ATTGCTGC", "PBM E-score": -0.00539}, {"sequence": "GGTTCAAA", "PBM E-score": 0.195}, {"sequence": "ATTCGAAT", "PBM E-score": 0.268}, {"sequence": "GAATATAA", "PBM E-score": 0.161}, {"sequence": "ATCCTTTG", "PBM E-score": 0.0895}, {"sequence": "ATGTTCCA", "PBM E-score": 0.18}, {"sequence": "GCACTCCA", "PBM E-score": -0.161}, {"sequence": "ACCGCACC", "PBM E-score": 0.0603}, {"sequence": "CATTTTCA", "PBM E-score": 0.273}, {"sequence": "ACGGCATG", "PBM E-score": -0.107}, {"sequence": "ATTGTTTA", "PBM E-score": 0.0651}, {"sequence": "GAACTCCC", "PBM E-score": 0.0278}, {"sequence": "CTGTTTGC", "PBM E-score": -0.0149}, {"sequence": "CATGGTGG", "PBM E-score": -0.0711}, {"sequence": "CAATACAA", "PBM E-score": 0.294}, {"sequence": "ATAATATA", "PBM E-score": 0.301}, {"sequence": "GGAGCTTA", "PBM E-score": -0.219}, {"sequence": "TAAATAAA", "PBM E-score": 0.228}, {"sequence": "AAAACATC", "PBM E-score": 0.301}, {"sequence": "ATTAAAGC", "PBM E-score": 0.0638}, {"sequence": "TAACAATA", "PBM E-score": 0.239}, {"sequence": "AATAAACG", "PBM E-score": 0.0508}, {"sequence": "AGATTAGA", "PBM E-score": 0.00999}, {"sequence": "CGACCTGC", "PBM E-score": -0.0774}, {"sequence": "ACTGGTTG", "PBM E-score": 0.0694}, {"sequence": "AGGAGCGC", "PBM E-score": -0.0491}, {"sequence": "CCCAGACC", "PBM E-score": -0.0973}, {"sequence": "TAATCGAA", "PBM E-score": 0.185}, {"sequence": "CGGTTTGC", "PBM E-score": 0.0736}, {"sequence": "AGGAAACC", "PBM E-score": -0.0955}, {"sequence": "CACTCCAG", "PBM E-score": -0.019}, {"sequence": "CACGGCAC", "PBM E-score": -0.113}, {"sequence": "CCAAAACG", "PBM E-score": 0.254}, {"sequence": "CCAATATA", "PBM E-score": -0.103}, {"sequence": "GGGGTGAA", "PBM E-score": 0.0185}, {"sequence": "AATTTTCA", "PBM E-score": 0.165}, {"sequence": "GATGATGC", "PBM E-score": -0.125}, {"sequence": "AAAGATAC", "PBM E-score": 0.0821}, {"sequence": "CTCCCCGA", "PBM E-score": 0.0416}, {"sequence": "AAAACGCT", "PBM E-score": 0.0239}, {"sequence": "CTAGATTA", "PBM E-score": -0.0366}, {"sequence": "GTTTTATA", "PBM E-score": 0.399}, {"sequence": "TGTACAAA", "PBM E-score": 0.0309}, {"sequence": "CGATAGTC", "PBM E-score": -0.186}, {"sequence": "CGCTGGTA", "PBM E-score": -0.118}, {"sequence": "AAGTCGTA", "PBM E-score": -0.129}]}]}
